Screens: PubChem BioAssay, National Center for Advancing Translational Sciences (NCATS)
HepG2 viability: counter-screen for TGF-b inhibitors: cytotoxicity in HepG2 cells. AID 588856. HepG2 CAGA-GFP viability, ATP luminescence, 18 h. Potency, µM (highest dose often 46.1 µM), inactives show at the highest dose activity change, negative = cytotoxicity, usual class: cytotoxic. 410,000 compounds, 0.76% hits
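CellTiter-Glo luminescence gave cytotoxicity after 18 hours at 37 degrees C. The cells were HepG2 CAGA-GFP in 1% FBS DMEM, stimulated with 500 pg/mL TGF-beta after compound addition. %Activity was normalised to no-cell wells (complete cell-killing) and DMSO (no toxicity), and curves were fitted and classified.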
TGFb inhibitor: TGF-b pathway inhibition; HepG2 CAGA-GFP TGF-b/SMAD3 reporter, GFP fluorescence, 18 h; TGF-beta stimulated, 500 pg/mL final; Potency, µM (top dose mostly 46.1 µM), for inactives: at the top dose activity, negative = inhibition, most hits filed as inhibitors; 410,000 compounds, 1.2% hits; AID 588855; further: on the % scale 0 is the no-effect control and ±100 the full control effect; nearly all actives have a fitted effect of over 65% in size
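First, reporter cells (HEPG2 CAGA-GFP) rested 2 h at 37 degrees C. Next, compounds were pinned in and TGF-beta added to 500 pg/mL final. After 18 h, GFP was imaged per cell and summed per well.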
ATXN viability: reduces viability in counter-screen for ATXN expression inhibitors; 400,000 compounds, 0.49% hits; Potency, µM (titrated, usually from 56.7 µM), most hits filed as cytotoxic; S2 cells (HEK-293 line with an ATXN2-luciferase reporter) viability, CellTiter-Fluor protease fluorescence, 24 h; further: nearly all actives have a fitted effect of over 40% in size
ATXN2 expr inh: ATXN2 expression inhibition. HEK-293 ATXN2-luciferase reporter, luminescence, 24 h. Potency, µM (series often up to 57 µM), without a hit: at the top dose activity change, negative = inhibition, actives largely listed as inhibitors. 360,000 compounds, 0.72% hits. AID 1745845; further: on the % scale 0 is the no-effect control and ±100 the full control effect; nearly all actives have a fitted effect of over 55% in size
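qHTS (up to 57 uM final) was run with 24 h compound exposure of reporter cells at 37 °C. Each well was multiplexed: SteadyGlo luminescence measured ATXN2-luciferase expression after a fluorogenic Gly-Phe-AFC viability readout (25 uM final).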
An asterisk follows results filed as active; i = inactive; ? = inconclusive; · = no result shown. The list is not random: actives were taken first. Their share in the collection is about 2.3%. The call rests on the fitted dose curve; in most records, active means well fitted curve in the direction sought with a large enough effect; inconclusive means small, poorly fitted or top-dose-only effect, or another doubt; inactive means no such curve, though single readings can be large; an effect the other way counts as inactive or inconclusive. Potency means the concentration at half of the fitted maximal effect.

SMILES	HepG2 viability	TGFb inhibitor	ATXN viability	ATXN2 expr inh
C(=C\c1ccnc2ccccc12)/c1ccc2c(c1)OCO2	-4%	8%	·	·
CSc1nn(Cc2ccc(F)cc2)c(N)c1S(=O)(=O)c1ccc(Cl)cc1	14µM*	10µM*	?	?
COc1ccc(NC(=O)N(C)[C@H]2C[C@H]3c4[nH]c5ccc(-c6ccc(OC)cc6)cc5c4CCN3C(=O)[C@H]2[C@H](C)O)cc1	-41%	?	?	?
CCOc1cc(S(=O)(=O)Nc2cc(C)cc(C)c2)ccc1Cl	-101%	22µM*	?	?
Cc1cnccn1	-34%	?	·	·
Cc1cccc(CNC(=O)c2cnn(-c3nccc(-c4cc(C)sc4C)n3)c2C)n1	·	·	i	·
Cc1ccc(NC(=O)/C=C\C(=O)N(c2ccc(C(C)C)cc2)C(C(=O)NCc2ccco2)c2ccc(F)cc2)cc1 (stereo not drawn)	-41%	6.3µM*	·	·
CC1=CC(=C(c2ccc(N)cc2)c2ccc(N)cc2)C=CC1=N	-64%	?	·	·
COc1ccc(/C=C/C(=O)Nc2ccc3nc4c(c(Nc5ccc(OC)c(OC)c5)c3c2)CCCC4)cc1	5µM*	4.5µM*	·	·
Nc1ncnc2c(C3OC(CO)C(O)C3O)c[nH]c12 (stereo not drawn)	3.2µM*	-3%	·	?
CN(C)c1ccc(C(=C2C=CC(=[N+](C)C)C=C2)c2ccc(N(C)C)cc2)cc1	-93%	?	18µM*	7.7µM*
Cc1ccc(-c2cc(C(=O)N/N=C/c3ccc([N+](=O)[O-])o3)c3ccccc3n2)o1	11µM*	14µM*	i	-26%
Cc1cc(-n2c(=O)[nH]c(=O)n(C)c2=O)ccc1Oc1ccc(S(=O)(=O)C(F)(F)F)cc1	·	·	i	·
Nc1cccc(S(=O)(=O)N2CCCN(S(=O)(=O)c3ccc4c(c3)OCCO4)CC2)c1	·	·	·	-10%
CCCCC1C(=O)N(c2ccccc2)N(c2ccc(O)cc2)C1=O (stereo not drawn)	8.9µM*	5.6µM*	7.9µM*	5.6µM*
N=c1ccn(CC(=O)c2ccc(-c3ccccc3)cc2)cc1	-26%	?	i	3µM*
O=C1NC[C@H](Cc2ccccc2)N(C[C@@H]2CCCN2C[C@H](Cc2ccccc2)N2C[C@H](Cc3ccccc3)N(CC3CCCCC3)C(=O)C2=O)C1=O	-55%	18µM*	·	?
O=C1[C@H](Cc2ccccc2)NC/C=C\C[C@@H](c2ccc(Cl)cc2)N1Cc1ccccc1	8.9µM*	?	·	·
COc1ccc(-c2sc(N)nc2-c2ccccc2)cc1	-22%	-6%	·	·
Cn1c(SCC2CCCO2)nnc1C1CCN(Cc2ccccc2O)CC1 (stereo not drawn)	·	·	i	·
C=C1C=C(C(F)F)n2ncc(C(=O)NCc3ccc(OC)cc3)c2N1	6%	23%	·	·
CC(C)OCCCNC1=C(Cl)C(=O)c2ccccc2C1=O	-31%	?	i	13%
O=C1C(N2CCOCC2)=C(n2nnc3ccccc32)C(=O)c2ccccc21	14µM*	?	20µM*	22µM*
CC1C(=O)N(Cc2cn(CCC3OCCCO3)nn2)CCS(=O)(=O)N1Cc1ccc(-c2ccc(Cl)c(Cl)c2)cc1 (stereo not drawn)	-38%	?	25µM*	25µM*
Nc1ccc(Br)c2c1C(=O)c1ccccc1C2=O	-24%	?	?	0%
SMILES	HepG2 viability	TGFb inhibitor	ATXN viability	ATXN2 expr inh
COc1ccc(NC(=O)c2nc(S(=O)(=O)Cc3cccc(C)c3)ncc2Cl)c(OC)c1	0%	38%	i	·
O=S(=O)(c1cccc(Cl)c1)N1CCN(c2nc(-c3cccs3)nc3ccccc23)CC1	35%	8%	·	·
COc1ccc(C)cc1NCc1cccc(OC)c1OC	1%	16%	i	-6%
COCCn1c(C)cc(C(=O)CSc2nnc3ccccn23)c1C	-24%	-1%	i	7.1µM*
CCc1ccc(-c2nc(CN3CCCC(C(=O)N4CCN(c5cc(Cl)ccc5C)CC4)C3)c(C)o2)cc1 (stereo not drawn)	-43%	?	16µM*	20µM*
CCOC(=O)c1c(N)c2cc([N+](=O)[O-])ccc2n1C	0%	-15%	i	·
O=C(CCS(=O)(=O)c1nc(-c2cccs2)cc(C(F)(F)F)n1)Nc1ccc(OC(F)(F)F)cc1	-39%	-17%	16µM*	-18%
CC(C)C(=O)N1CCN(c2ccccc2NC(=O)c2ccc([N+](=O)[O-])o2)CC1	-91%	?	?	?
COc1ccc(CN2CCC3(CCC(CNC(=O)C4CCCO4)O3)CC2)c(C)c1C (stereo not drawn)	·	·	i	·
